The text below walks through data of PubChem BioAssay.

Experiment [1] is described as follows: sensitizers of A549 cells to miR-34 induction, primary screen, imaging, A549 dox-inducible miR-34, nuclei and caspase counts (AID 1347080;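 active = compounds whose cell count with miR-34 switched on is under 0.7 times the count with it off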). The note with it: A549 miR-34 inducible, Hoechst nuclei count, 48 h.
A short description of experiment [2]: survival rescue of mitochondrial mutant cells in low glucose, primary screen, MELAS cybrids, Rieske KO mouse fibroblasts, CellTiter-Glo (AID 1508586;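 active = mean z-score across replicates of 1.96 or higher in either the MELAS or the Rieske mutant cell line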;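 also: z relative to plate mean and SD of compound and empty wells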). For orientation: In ATP-based viability assays light output follows the ATP content of the culture.
Experiment [3] in a line: viability rescue of complex I mutant cybrids, primary screen, cell-based, galactose medium, ATP luminescence (AID 1645843;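 active = z-score of at least 1.8 in each of two replicates, scored against plate mean and spread of sample wells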;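 also: positive z means more ATP and so rescue of galactose-driven cybrid death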). The note with it: complex I mutant cybrid cells, 72 h, stronger effect = higher value.
Experiment [4] is described as follows: ovarian cancer cell viability with rucaparib, profiling panel, oncology-focused library, rucaparib conditional (AID 1508598). The note with it: patient-derived ovarian cancer cells, CellTiter-Glo viability, 144 h, stronger effect = lower value.
Setting [5] is: stronger effect = lower value, cell number ratio, induced over uninduced.
Where [6] appears, read: measured here: relative caspase fold change +Dox/-Dox.
[7] abbreviates: measured here: total cells with miR-34 induction, stronger effect = lower value.
The mark [8] stands for this setting: measured here: total cells without miR-34 induction.
Where [9] appears, read: MELAS cybrid survival, CellTiter-Glo 48 h, stronger effect = higher value.
Setting [10] is: Rieske KO mouse fibroblast survival, CellTiter-Glo 72 h.

What is called viability is a read-out of living cells in per cent, often relative to untreated cells.

“And” between values parts separate entries of the source, which are not always exact repeats. Equal values may be shown once. The source made the active and inactive calls.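 The calls were made as follows, unless noted: active = normalized viability below 100% at a tested concentration; inactive = the rest.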

As for `Cc1ccc(C(=O)N2CCC(Cc3ccccc3)CC2)cc1`, the fold change in experiment [1] (setting [5]) is 0.922 (inactive); in experiment [1] (setting [6]) it was 1.12. For the same compound, the cell count was 7870 in experiment [1] (setting [7]) and 8540 in experiment [1] (setting [8]). Also, the z-score in experiment [2] (setting [9]) is -0.903 (inactive); in experiment [2] (setting [10]), 0.658; in experiment [3], -0.71 (inactive).

For `CN(C)c1ccc(N=Nc2ccccc2C(=O)O)cc1`, the fold change was 0.742 (inactive) in experiment [1] (setting [5]) and 0.761 in experiment [1] (setting [6]). Also, the cell count in experiment [1] (setting [7]) came out at 2520; in experiment [1] (setting [8]), 3400. The z-score in experiment [2] (setting [9]) is -1.2 (inactive); in experiment [2] (setting [10]) it was 0.626; in experiment [3], -0.36 (inactive).

Consider `Cc1ccc(NC(=O)c2ccc(CN3CCN(C)CC3)cc2)cc1Nc1nc(-c2cccnc2)cs1`, for which the fold change in experiment [1] (setting [5]) was 0.856 (inactive); in experiment [1] (setting [6]), 1.16. Besides, the cell count in experiment [1] (setting [7]) amounted to 5500; in experiment [1] (setting [8]), 6420. Further, the z-score is -0.618 (inactive) in experiment [2] (setting [9]) and 0.938 in experiment [2] (setting [10]). For the same compound, the viability is 103% (inactive) in experiment [4] (at 0.000305 µM, OCI-C5x cells, with rucaparib 10 µM, 100% = cells with rucaparib alone); 124% (inactive) in experiment [4] (at 0.000305 µM, OCI-C5x cells, without rucaparib); 105% (inactive) in experiment [4] (at 0.000305 µM, OCI-P5x cells, with rucaparib 20 µM, 100% = cells with rucaparib alone); 93.4% (active) in experiment [4] (at 0.000305 µM, OCI-P5x cells, without rucaparib); 105% (inactive) in experiment [4] (at 0.00122 µM, OCI-C5x cells, with rucaparib 10 µM, 100% = cells with rucaparib alone); 120% (inactive) in experiment [4] (at 0.00122 µM, OCI-C5x cells, without rucaparib). Further, the viability in experiment [4] (at 0.00122 µM, OCI-P5x cells, with rucaparib 20 µM, 100% = cells with rucaparib alone) is 109% (inactive); in experiment [4] (at 0.00122 µM, OCI-P5x cells, without rucaparib), 96.2% (active); in experiment [4] (at 0.00488 µM, OCI-C5x cells, with rucaparib 10 µM, 100% = cells with rucaparib alone) it was 112% (inactive); in experiment [4] (at 0.00488 µM, OCI-C5x cells, without rucaparib) it was 129% (inactive); in experiment [4] (at 0.00488 µM, OCI-P5x cells, with rucaparib 20 µM, 100% = cells with rucaparib alone), 102% (inactive); in experiment [4] (at 0.00488 µM, OCI-P5x cells, without rucaparib) it was 92.7% (active). Also, the viability was 109% (inactive) in experiment [4] (at 0.0195 µM, OCI-C5x cells, with rucaparib 10 µM, 100% = cells with rucaparib alone); 124% (inactive) in experiment [4] (at 0.0195 µM, OCI-C5x cells, without rucaparib); 99.3% (active) in experiment [4] (at 0.0195 µM, OCI-P5x cells, with rucaparib 20 µM, 100% = cells with rucaparib alone); 85.4% (active) in experiment [4] (at 0.0195 µM, OCI-P5x cells, without rucaparib); 100% (inactive) in experiment [4] (at 0.0781 µM, OCI-C5x cells, with rucaparib 10 µM, 100% = cells with rucaparib alone); 123% (inactive) in experiment [4] (at 0.0781 µM, OCI-C5x cells, without rucaparib). Also, the viability is 97% (active) in experiment [4] (at 0.0781 µM, OCI-P5x cells, with rucaparib 20 µM, 100% = cells with rucaparib alone); 92.9% (active) in experiment [4] (at 0.0781 µM, OCI-P5x cells, without rucaparib); 113% (inactive) in experiment [4] (at 0.313 µM, OCI-C5x cells, with rucaparib 10 µM, 100% = cells with rucaparib alone); 124% (inactive) in experiment [4] (at 0.313 µM, OCI-C5x cells, without rucaparib); 102% (inactive) in experiment [4] (at 0.313 µM, OCI-P5x cells, with rucaparib 20 µM, 100% = cells with rucaparib alone); 84.1% (active) in experiment [4] (at 0.313 µM, OCI-P5x cells, without rucaparib). Besides, the viability in experiment [4] (at 1.25 µM, OCI-C5x cells, with rucaparib 10 µM, 100% = cells with rucaparib alone) was 106% (inactive); in experiment [4] (at 1.25 µM, OCI-C5x cells, without rucaparib), 130% (inactive); in experiment [4] (at 1.25 µM, OCI-P5x cells, with rucaparib 20 µM, 100% = cells with rucaparib alone), 91.9% (active); in experiment [4] (at 1.25 µM, OCI-P5x cells, without rucaparib) it was 87.9% (active); in experiment [4] (at 5 µM, OCI-C5x cells, with rucaparib 10 µM, 100% = cells with rucaparib alone) it was 129% (inactive); in experiment [4] (at 5 µM, OCI-C5x cells, without rucaparib) it was 138% (inactive). Further, the viability in experiment [4] (at 5 µM, OCI-P5x cells, with rucaparib 20 µM, 100% = cells with rucaparib alone) is 84.2% (active); in experiment [4] (at 5 µM, OCI-P5x cells, without rucaparib), 82% (active).

Regarding `O=C(O)CC(O)CC(O)C=Cc1c(C2CC2)nc2ccccc2c1-c1ccc(F)cc1` (centres undefined), the fold change in experiment [1] (setting [5]) is 0.905 (inactive) and 0.948 (inactive); in experiment [1] (setting [6]), 0.849 and 0.847. Also, the cell count in experiment [1] (setting [7]) was 771 and 1550; in experiment [1] (setting [8]), 852 and 1630. The z-score is 1.33 (inactive) in experiment [2] (setting [9]), -0.125 in experiment [2] (setting [10]) and -1.86 (inactive) in experiment [3].
